# In all, about 5,500 compounds went through this assay and about 2,000 (36%) were called active. Inconclusive results (about 18%) are left out. The list shows a part of the results. A number with no mark means an inactive call. No stated cut-off is given here; in the data, active means normalized growth mostly below about 0.91 (no sharp cut-off); inconclusive means no clear call, values can overlap the other calls; inactive means mostly above about 0.92.
# Test: chemical genetic growth profiling, strain panel (AID 1159580);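 further: tested at 20 µM; growth read once vehicle control cultures reached saturation at 30 °C; 1 = growth at the plate median or of vehicle wells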
# Details: growth OD
# [1] = S. cerevisiae deletion strains, locus YDL101C, strain DUN1, stronger effect = lower value
# [2] = S. cerevisiae deletion strains, locus YAL013W, strain DEP1, stronger effect = lower value
# [3] = S. cerevisiae deletion strains, locus YBR229C, strain ROT2, stronger effect = lower value
# [4] = S. cerevisiae deletion strains, locus YDL134C, strain PPH21, stronger effect = lower value
# [5] = S. cerevisiae deletion strains, locus YDR150W, strain NUM1, stronger effect = lower value
# [6] = S. cerevisiae deletion strains, locus YEL061C, strain CIN8, stronger effect = lower value
# [7] = S. cerevisiae deletion strains, locus YGR078C, strain PAC10, stronger effect = lower value
# [8] = S. cerevisiae deletion strains, locus YHR030C, strain SLT2, stronger effect = lower value
# [9] = S. cerevisiae deletion strains, locus YHR087W, strain rtc3, stronger effect = lower value
# [10] = S. cerevisiae deletion strains, locus YJR043C, strain POL32, stronger effect = lower value
# [11] = S. cerevisiae deletion strains, locus YJR075W, strain HOC1, stronger effect = lower value
# [12] = S. cerevisiae deletion strains, locus YLR039C, strain RIC1, stronger effect = lower value
# [13] = S. cerevisiae deletion strains, locus YLR058C, strain SHM2 (second series), stronger effect = lower value
# [14] = S. cerevisiae deletion strains, locus YLR085C, strain ARP6, stronger effect = lower value
# [15] = S. cerevisiae deletion strains, locus YLR262C, strain YPT6, stronger effect = lower value
# [16] = S. cerevisiae deletion strains, locus YML094W, strain GIM5, stronger effect = lower value
# [17] = S. cerevisiae deletion strains, locus YMR219W, strain ESC1, stronger effect = lower value
# [18] = S. cerevisiae deletion strains, locus YMR263W, strain SAP30, stronger effect = lower value
# [19] = S. cerevisiae deletion strains, locus YNL128W, strain TEP1, stronger effect = lower value
# [20] = S. cerevisiae deletion strains, locus YNL153C, strain GIM3, stronger effect = lower value
# [21] = S. cerevisiae deletion strains, locus YNL298W, strain CLA4 (second series), stronger effect = lower value
# [22] = S. cerevisiae deletion strains, locus YNL322C, strain KRE1, stronger effect = lower value
# [23] = S. cerevisiae deletion strains, locus YNR030W, strain Alg12, stronger effect = lower value
# [24] = S. cerevisiae deletion strains, locus YPL055C, strain LGE1, stronger effect = lower value
# [25] = S. cerevisiae deletion strains, locus YPL241C, strain CIN2, stronger effect = lower value
# [26] = S. cerevisiae deletion strains, locus YPR135W, strain CTF4, stronger effect = lower value
structure (smiles),measurement,setting,value
O=C(Nc1ccc(F)cc1)c1cc(Br)ccc1O,normalized growth,"S. cerevisiae deletion strains, locus YAR019C, strain CDC15, stronger effect = lower value",0.91
same,normalized growth,"S. cerevisiae deletion strains, locus YBL105C, strain PKC1, stronger effect = lower value",0.907
same,normalized growth,"S. cerevisiae deletion strains, locus YBR135W, strain CKS1, stronger effect = lower value",0.901
same,normalized growth,"S. cerevisiae deletion strains, locus YBR136W, strain MEC1, stronger effect = lower value",0.913
same,normalized growth,"S. cerevisiae deletion strains, locus YBR160W, strain CDC28, stronger effect = lower value",0.899
same,normalized growth,"S. cerevisiae deletion strains, locus YDL017W, strain CDC7, stronger effect = lower value",0.898 (active)
same,normalized growth,"S. cerevisiae deletion strains, locus YDL028C, strain MPS1, stronger effect = lower value",0.909
same,normalized growth,[1],0.952
same,normalized growth,"S. cerevisiae deletion strains, locus YDL108W, strain KIN28, stronger effect = lower value",0.897
same,normalized growth,"S. cerevisiae deletion strains, locus YDL132W, strain cdc53, stronger effect = lower value",0.94
same,normalized growth,"S. cerevisiae deletion strains, locus YDL214C, strain PRR2, stronger effect = lower value",0.867
same,normalized growth,"S. cerevisiae deletion strains, locus YDR052C, strain DBF4, stronger effect = lower value",0.905 (active)
same,normalized growth,"S. cerevisiae deletion strains, locus YDR054C, strain cdc34, stronger effect = lower value",0.876 (active)
same,normalized growth,"S. cerevisiae deletion strains, locus YDR226W, strain ADK1, stronger effect = lower value",0.941
same,normalized growth,"S. cerevisiae deletion strains, locus YDR477W, strain SNF1, stronger effect = lower value",0.882
same,normalized growth,"S. cerevisiae deletion strains, locus YER123W, strain YCK3, stronger effect = lower value",0.806
same,normalized growth,"S. cerevisiae deletion strains, locus YER133W, strain GLC7, stronger effect = lower value",0.908
same,normalized growth,"S. cerevisiae deletion strains, locus YFL009W, strain cdc4, stronger effect = lower value",0.887 (active)
same,normalized growth,"S. cerevisiae deletion strains, locus YFL029C, strain CAK1, stronger effect = lower value",0.894
same,normalized growth,"S. cerevisiae deletion strains, locus YFR003C, strain YPI1, stronger effect = lower value",0.907
same,normalized growth,"S. cerevisiae deletion strains, locus YFR019W, strain FAB1, stronger effect = lower value",0.901
same,normalized growth,"S. cerevisiae deletion strains, locus YFR028C, strain CDC14, stronger effect = lower value",0.863 (active)
same,normalized growth,"S. cerevisiae deletion strains, locus YGR040W, strain KSS1, stronger effect = lower value",0.797
same,normalized growth,"S. cerevisiae deletion strains, locus YGR052W, strain FMP48, stronger effect = lower value",0.901
same,normalized growth,"S. cerevisiae deletion strains, locus YGR092W, strain DBF2, stronger effect = lower value",0.614
same,normalized growth,"S. cerevisiae deletion strains, locus YHR079C, strain IRE1, stronger effect = lower value",0.827
same,normalized growth,"S. cerevisiae deletion strains, locus YHR082C, strain KSP1, stronger effect = lower value",0.813
same,normalized growth,"S. cerevisiae deletion strains, locus YHR205W, strain SCH9, stronger effect = lower value",0.615
same,normalized growth,"S. cerevisiae deletion strains, locus YIL147C, strain SLN1, stronger effect = lower value",0.918
same,normalized growth,"S. cerevisiae deletion strains, locus YJL095W, strain BCK1, stronger effect = lower value",0.791
same,normalized growth,"S. cerevisiae deletion strains, locus YJL128C, strain PBS2, stronger effect = lower value",0.957
same,normalized growth,"S. cerevisiae deletion strains, locus YJL157C, strain FAR1, stronger effect = lower value",0.83
same,normalized growth,"S. cerevisiae deletion strains, locus YJR016C, strain ILV3, stronger effect = lower value",0.923
same,normalized growth,"S. cerevisiae deletion strains, locus YJR066W, strain TOR1 (second series), stronger effect = lower value",0.904
same,normalized growth,"S. cerevisiae deletion strains, locus YJR066W, strain TOR1, stronger effect = lower value",0.786
same,normalized growth,"S. cerevisiae deletion strains, locus YKL048C, strain ELM1, stronger effect = lower value",0.891
same,normalized growth,"S. cerevisiae deletion strains, locus YKL067W, strain YNK1, stronger effect = lower value",0.853
same,normalized growth,"S. cerevisiae deletion strains, locus YKL101W, strain HSL1, stronger effect = lower value",0.817
same,normalized growth,"S. cerevisiae deletion strains, locus YKL193C, strain SDS22, stronger effect = lower value",0.901
same,normalized growth,"S. cerevisiae deletion strains, locus YKL203C, strain TOR2, stronger effect = lower value",0.873
same,normalized growth,"S. cerevisiae deletion strains, locus YLR113W, strain HOG1, stronger effect = lower value",0.804 (active)
same,normalized growth,"S. cerevisiae deletion strains, locus YLR133W, strain CKI1, stronger effect = lower value",0.835
same,normalized growth,"S. cerevisiae deletion strains, locus YLR403W, strain SFP1, stronger effect = lower value",0.834
same,normalized growth,"S. cerevisiae deletion strains, locus YML070W, strain DAK1, stronger effect = lower value",0.86
same,normalized growth,"S. cerevisiae deletion strains, locus YMR001C, strain CDC5, stronger effect = lower value",0.908
same,normalized growth,"S. cerevisiae deletion strains, locus YMR205C, strain PFK2 (second series), stronger effect = lower value",0.832
same,normalized growth,"S. cerevisiae deletion strains, locus YMR277W, strain FCP1, stronger effect = lower value",0.884 (active)
same,normalized growth,"S. cerevisiae deletion strains, locus YNL006W, strain LST8, stronger effect = lower value",0.923
same,normalized growth,"S. cerevisiae deletion strains, locus YNL020C, strain ARK1, stronger effect = lower value",0.797
same,normalized growth,"S. cerevisiae deletion strains, locus YNL161W, strain CBK1, stronger effect = lower value",0.913
same,normalized growth,"S. cerevisiae deletion strains, locus YNL183C, strain NPR1, stronger effect = lower value",0.758
same,normalized growth,"S. cerevisiae deletion strains, locus YNL207W, strain RIO2, stronger effect = lower value",0.907
same,normalized growth,"S. cerevisiae deletion strains, locus YNL222W, strain SSU72, stronger effect = lower value",0.902
same,normalized growth,"S. cerevisiae deletion strains, locus YNL307C, strain MCK1 (second series), stronger effect = lower value",0.776
same,normalized growth,"S. cerevisiae deletion strains, locus YOL078W, strain AVO1, stronger effect = lower value",0.898
same,normalized growth,"S. cerevisiae deletion strains, locus YOL136C, strain PFK27, stronger effect = lower value",0.837
same,normalized growth,"S. cerevisiae deletion strains, locus YOR061W, strain CKA2, stronger effect = lower value",0.773
same,normalized growth,"S. cerevisiae deletion strains, locus YOR119C, strain RIO1, stronger effect = lower value",0.881
same,normalized growth,"S. cerevisiae deletion strains, locus YOR231W, strain MKK1, stronger effect = lower value",0.845
same,normalized growth,"S. cerevisiae deletion strains, locus YOR329C, strain SCD5, stronger effect = lower value",0.912
same,normalized growth,"S. cerevisiae deletion strains, locus YPL031C, strain PHO85, stronger effect = lower value",0.865
same,normalized growth,"S. cerevisiae deletion strains, locus YPL153C, strain RAD53, stronger effect = lower value",0.777
same,normalized growth,"S. cerevisiae deletion strains, locus YPL204W, strain HRR25, stronger effect = lower value",0.862
same,normalized growth,"S. cerevisiae deletion strains, locus YPL209C, strain IPL1, stronger effect = lower value",0.909
same,normalized growth,"S. cerevisiae deletion strains, locus YPL256C, strain CLN2, stronger effect = lower value",0.837 (active)
same,normalized growth,"S. cerevisiae deletion strains, locus YPR025C, strain CCL1, stronger effect = lower value",0.907
same,normalized growth,"S. cerevisiae deletion strains, locus YPR106W, strain ISR1, stronger effect = lower value",0.914
same,normalized growth,"S. cerevisiae deletion strains, locus YPR111W, strain DBF20, stronger effect = lower value",0.893
same,normalized growth,"S. cerevisiae deletion strains, strain NNK1, stronger effect = lower value",0.927
same,normalized growth,"S. cerevisiae deletion strains, strain TSCII, stronger effect = lower value",0.902
Clc1cc(Cl)cc(Br)c1,normalized growth,[2],1.03
same,normalized growth,[3],1.02
same,normalized growth,[1],1.02
same,normalized growth,[4],1.02
same,normalized growth,[5],1.04
same,normalized growth,[6],1.03
same,normalized growth,[7],1.01
same,normalized growth,[8],1.1
same,normalized growth,[9],1.05
same,normalized growth,[10],1.01
same,normalized growth,[11],1
same,normalized growth,[12],1.09
same,normalized growth,[13],1.02
same,normalized growth,[14],1.14
same,normalized growth,[15],1.07
same,normalized growth,[16],1.04
same,normalized growth,[17],1.02
same,normalized growth,[18],1.02
same,normalized growth,[19],1.02
same,normalized growth,[20],1.01
same,normalized growth,[21],1.08
same,normalized growth,[22],1.02
same,normalized growth,[23],1.05
same,normalized growth,[24],1.03
same,normalized growth,[25],1.04
same,normalized growth,[26],1.16
Nc1c(Cl)cc(C(=O)Nc2cc(Cl)cc(Cl)c2)cc1Cl,normalized growth,[2],0.897 (active)
same,normalized growth,[3],0.957
same,normalized growth,"S. cerevisiae deletion strains, locus YCL061C, strain MRC1, stronger effect = lower value",0.994
same,normalized growth,[1],1.02
same,normalized growth,[4],0.978
same,normalized growth,[5],0.934
same,normalized growth,[6],0.956
same,normalized growth,[7],0.977
same,normalized growth,[8],0.496 (active)
same,normalized growth,[9],0.935
same,normalized growth,[10],0.907 (active)
same,normalized growth,[11],0.97
same,normalized growth,[12],0.77 (active)
same,normalized growth,[13],0.99
same,normalized growth,[14],0.842
same,normalized growth,[15],0.847
same,normalized growth,[16],0.872
same,normalized growth,[17],0.976
same,normalized growth,[18],0.934
same,normalized growth,"S. cerevisiae deletion strains, locus YMR307W, strain GAS1, stronger effect = lower value",0.651 (active)
same,normalized growth,[19],0.982
same,normalized growth,[20],0.984
same,normalized growth,[21],0.825 (active)
same,normalized growth,[22],1
same,normalized growth,[23],0.778 (active)
same,normalized growth,[24],0.8 (active)
same,normalized growth,[25],0.821 (active)
same,normalized growth,[26],0.894
same,normalized growth,"S. cerevisiae strains, strain wild type, stronger effect = lower value",0.956
